± gives the standard deviation. The full ranking holds about 6,600 sequences; the median of “pre-steady-state target cleavage rate” is about 0.07, and the highest 2% start at about 0.72. This is one part of a sample in which the highest values are shown more often than they occur. Some results are limits rather than exact numbers.

The source of these data is the supplement of paper PMC10338343.
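Further: 1 nM active piRISC with 0.1 nM target library at 33 °C single turnover.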

For this experiment, the system named is MIWI (PIWIL1) piRISC loaded with Kctd7 piRNA (30 nt). Nature of the experiment: pre-steady-state target cleavage rate (min^-1); MIWI and MILI are mouse PIWI proteins and EfPiwi is from a freshwater sponge; tags in brackets are library labels; higher = faster piRNA-guided slicing of the target. The conditions noted are these: guide: Kctd7 piRNA 5'p-UGUUAAUCUCUCAGAGAAGGUGACAGUGAU; auxiliary factor: 500 nM mouse GTSF1. In a few lines: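 In this Cleave-'n-Seq assay, uncleaved targets were sequenced and normalised to depth and to weakly complementary targets. They came from a transcribed, DNA-blocked target RNA library […] mixed with 1 nM active affinity-purified piRISC carrying one synthetic guide, with or without 500 nM GTSF1 partner protein, in HEPES–potassium acetate buffer at 33 °C for 0–8 or 0–960 min. After three trials were pooled and k3 was capped at 0.0001 min^-1, the pre-steady-state cleavage rate was obtained from a burst-and-steady-state fit.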
For the sequence UAGUGAGUCACCUUCACUCAGAGAUUAACA, the “pre-steady-state target cleavage rate” value is 0.0317 ± 0.0057.
The result for AUCACUGUCACCUUUCUCUGAGAGAUUAACA reads 0.599 ± 0.034.
The figure for AUCACUGUCAACCUUCUCUGAGAGAUUAACA is 0.269 ± 0.021.
The figure for UAGUGACAGUGCAUUCUCUGAGAGAUUAACA is 0.0141 ± 0.0028; for UAGUCUGUCACCUUGUCUGAGAGAUUUACA it is 0.25 ± 0.045; for AUCACUGAGACCUUCUCUGAGAGAUUAAGA it is 0.17 ± 0.033.
On to UAGUGACUCACCAUCUCUGAGAGUUUAACA, for which the “pre-steady-state target cleavage rate” value stood at 0.173 ± 0.035.
The figure for UACACUGUCACACUUCUCUGAGAGAUUAACA is 0.544 ± 0.023; for UAGACUGUUCACCUUCUCUGAGAGAUUAACA it is 0.771 ± 0.043.
The figure for UAGACUGUCGCCUUCUCUGAGAGAUUAACA is 0.822 ± 0.064; for AUCACUGUCACCUAGACUGAGAGAUUAAGA it is 0.0119 ± 0.0058.
The result for UUCACUGUCACCUUGUCUGAGAGAUUUUGA reads 1.06 ± 0.27; that for UGCACUGUCACCUUCUCUGAGAGAUUAACA, 0.726 ± 0.039.
Regarding UAGACUGUUACCUUCUCUGAGAGAUUAACA, the “pre-steady-state target cleavage rate” value is 0.745 ± 0.039.
The figure for UUCACUGUCAGCUUCUCUGAGAGAUUAACA is 0.723 ± 0.032; for UACCACUGUCACCUUCUCUGAGAGAUUAACA it is 0.773 ± 0.044.
The figure for AAGACUGUCACCUUCUCUGAGAGAUUAACA is 0.786 ± 0.036; for UAGUGAGUCACCUUCUCUGAGUCUUUAAGA it is 0.00546 ± 0.0039.
The figure for UAGUCUGUGACCUUCUGUGAGAGAUUAACA is 0.399 ± 0.028; for UAGACUGUCACCUCCUCUGAGAGAUUAACA it is 0.744 ± 0.035; for UAGUCUGUCACCUCUCUGAGAGAUUAACA it is 0.447 ± 0.048.
For UAGUGUCACACCUUCUCUGAGAGAUAUUGA, the “pre-steady-state target cleavage rate” value was 0.00616 ± 0.0033.
The figure for UAGUCUGUCACCUCCUCUGAGAGAUUAACA is 0.726 ± 0.038.
UAGACUUCACCUUCUCUGAGAGAUUAACA: the “pre-steady-state target cleavage rate” value was 0.576 ± 0.04.
The result for UAGAGUGUCACCUUCUCUGAGAGAUUAACA reads 0.72 ± 0.035.
The figure for AACACUGUCAGCUUCUCUGAGAGAUUAACA is 0.753 ± 0.039.
The result for UACACUGUCUCCUUCUCUGAGAGAUUAACA reads 0.599 ± 0.034; that for “AUCACUGUCACCUUCUCUGAGAGAUUAACU [g2:g30:cont:t1U]”, 0.526 ± 0.057; that for AUCACUGUUCACCUUCUCUGAGAGAUUAACA, 0.79 ± 0.046.
As to AUCAAUGUCACCUUCUCUGAGAGAUUAACA, the “pre-steady-state target cleavage rate” value came out at 0.672 ± 0.03.
The result for AUCACUGUCACCUUCUCUGAGAGAUUUUGA reads 0.0948 ± 0.023.
Take AUCACUGUCACCUUCACUGAGACAUUAACA: the “pre-steady-state target cleavage rate” value came to 0.252 ± 0.024.
The figure for UAGACUGUCACGCUUCUCUGAGAGAUUAACA is 0.563 ± 0.029.
Regarding AUGAGUGUCACCUUCUCUGAGAGAUUAACA, the “pre-steady-state target cleavage rate” value turned out to be 0.706 ± 0.032.
The result for AUCUCUGUCACCUUCUCUGAGAGAUUUUGA reads 0.191 ± 0.042; that for AUCACUGUCACCUUCUCUGACAGAUUAUCA, 0.0262 ± 0.0092; that for UACACUCACACCUUCUCUGAGAGAUAUUGA, 0.0241 ± 0.012.
Consider “UAGUGACUCACCUUCUCUGAGAGAUUAACC [g2:g23:cont:t1C]”, for which the “pre-steady-state target cleavage rate” value is 0.303 ± 0.032.
For AUCACGUCACCUUCUCUGAGAGAUUAACA, the “pre-steady-state target cleavage rate” value is 0.732 ± 0.041.
AUCACUGUCACGUUCACUGAGAGAUUAACA: the “pre-steady-state target cleavage rate” value was 0.44 ± 0.025.
Turning to AACACUGUCACCUUCUCUGAGAGAUUAUGA, the “pre-steady-state target cleavage rate” value was 0.101 ± 0.021.
Regarding UACACUGUCACCUGCUCUGAGAGAUUAACA, the “pre-steady-state target cleavage rate” value was found to be 0.571 ± 0.03.
The figure for UAGUCUGUCACCUCUCUCUGAGAGAUUAACA is 0.481 ± 0.032.
On to AUCACUGAGACCUUCUCUGAGAGAUAUUGA, for which the “pre-steady-state target cleavage rate” value was determined as 0.0157 ± 0.0047.
The figure for UUCUCUGUCAGCUUCUCUGAGAGAUUAACA is 0.586 ± 0.028; for UAGUGACAGUGGUUUCUGAGAGAUUAACA it is under 0.0001; for AUCAGACUCACCUUCUCUGAGAGAUUAAGA it is 0.159 ± 0.028.
Turning to UAGUCUCACACCUUCUCUGAGAGAUUAUGA, the “pre-steady-state target cleavage rate” value stood at 0.0207 ± 0.0066.
For UACACUGUCACCUUCUCAGAGAGAAUAACA, the “pre-steady-state target cleavage rate” value is 0.076 ± 0.021.
The figure for UAGUCUGUCACCUUCUCACAGAGAUUAACA is 0.0188 ± 0.0059; for “UAGACUGUCACCUUCUCUCUCUCUAAUUGA [g13:g27:cont:t1A]” it is under 0.0001.
For the sequence AUCACUGUCACCUUGACUGAGAGAUUUUGA, the “pre-steady-state target cleavage rate” value came out at 0.839 ± 0.22.
The result for UAGUCUGUCACCUUCUCUGAGAGAAAUACA reads 0.0823 ± 0.015; that for UACACUCAGACCUUCUCUGAGAGAUUAAGA, 0.0222 ± 0.0091.
For the sequence AUUCACUGUCACCUUCUCUGAGAGAUUAACA, the “pre-steady-state target cleavage rate” value was found to be 0.737 ± 0.036.
The result for AUCACAGUCACGUUCUCUGAGAGAUUAACA reads 0.737 ± 0.026; that for “UACACUGUCACCUUCUCUGAGAGAUUAACC [g2:g28:cont:t1C]”, 0.391 ± 0.034.
The figure for UUCACUGUCUCCUUCUCUGAGAGAUUAUCA is 0.231 ± 0.035.
The result for UUCACUGUUACCUUCUCUGAGAGAUUAACA reads 0.342 ± 0.032; that for UAGACUGUCACGUUCUCUGAGAGAUUAACA, 0.671 ± 0.042; that for UACACUGUCACCUUUCUCUGAGAGAUUAACA, 0.575 ± 0.029.
Take UAGUGUGACACCUUCUCUGAGAGAUUAUGA: the “pre-steady-state target cleavage rate” value was found to be 0.0202 ± 0.0074.
The result for UAGUGUGUGACCUUCUCUGUGAGAUUAACA reads 0.206 ± 0.016; that for UUGAGUGUCACCUUCUCUGAGAGAUUAACA, 0.763 ± 0.034.
The result for UUCACUGUUCACCUUCUCUGAGAGAUUAACA reads 0.633 ± 0.036.
The result for CUCACUGUCACCUUCUCUGAGAGAUUAACA reads 0.714 ± 0.031; that for UACACUCUCACCUUCUCUGAGAGAUUAACA, 0.444 ± 0.031.
Take UAGUGUGUCACCUUCUCUGAGAGAUUAUCA: the “pre-steady-state target cleavage rate” value was 0.219 ± 0.026.
For the sequence UACACUGACACCUUCUCUGUGAGAUUAACA, the “pre-steady-state target cleavage rate” value turned out to be 0.181 ± 0.019.
The result for UACACUGUCACCUCUCUCUGAGAGAUUAACA reads 0.425 ± 0.029; that for UUCACUUGUCACCUUCUCUGAGAGAUUAACA, 0.63 ± 0.09.
The result for AUCACUCUCACCUUCUCUGAGAGAUUAUGA reads 0.049 ± 0.018; that for AUCACUGUCAGCUUCUCUGUGAGAUUAACA, 0.237 ± 0.013.
The figure for UAGUCUGUCACCAUCUCUGAGAGAUAAACA is 0.246 ± 0.025; for UUCAGUGUCACCUUCUCUGAGAGAUUUUGA it is 0.161 ± 0.043.
As to UAGUCUGUCACGCUUCUCUGAGAGAUUAACA, the “pre-steady-state target cleavage rate” value is 0.506 ± 0.025.
The figure for UUCACUGUGACCUUCUCUGAGAGAUAAACA is 0.214 ± 0.023; for UUCACUGUCUACCUUCUCUGAGAGAUUAACA it is 0.208 ± 0.022.
The figure for UUCGCUGUCACCUUCUCUGAGAGAUUAACA is 0.626 ± 0.04; for UAGUCUUUCACCUUCUCUGAGAGAUUAACA it is 0.265 ± 0.015.
The figure for UAGUGACUCACCCUCUCUGAGAGAUUAACA is 0.415 ± 0.045; for UAGACUGUCACCUUCUCUGAGAGAUUAAA it is 0.141 ± 0.018; for UAGUGUGUCGACCUUCUCUGAGAGAUUAACA it is 0.155 ± 0.017.
Take UACACUGUCACCUUCUCUGAGACAUUUUGA: the “pre-steady-state target cleavage rate” value was found to be 0.00497 ± 0.0047.
The figure for AUCACUGUCACCUUCUCUGAGAGAGUUAACA is 0.651 ± 0.088; for AUCAGUGUCACCUUGUCUGAGAGAUUAACA it is 0.209 ± 0.029; for UAGUGACAGUGUUUCUCUGAGAGAUUAACA it is 0.00493 ± 0.0019.
The result for UAGUGAGACACCUACUCUGAGAGAUUAACA reads 0.399 ± 0.03.
The figure for UAGUGACAGUGGAAGUCUGAGAUAUUAACA is under 0.0001; for AUCACUCAGACCUUCUCUGAGAGAUUAACA it is 0.433 ± 0.024.
